Results as given in PubChem BioAssay (NCI).
The panel holds about 83,000 compounds, 20% with a hit somewhere; the sample as a whole holds those more often.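 48-hour exposure, single concentration, 96-well plates; percent growth endpoint where 0 means no net growth. Active: below 10.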 Active and inactive are the calls of the source.

Key:
Test in all cases: NCI-60 one-dose screen, 48 h (100 = growth as untreated, 0 = no growth, -100 = all killed)
Settings in all cases: 10 µM unless noted
T-47D breast = system: T-47D breast
BT-549 breast = system: BT-549 breast
SW-620 colon = system: SW-620 colon
MCF7 breast = system: MCF7 breast
HCT-116 colon = system: HCT-116 colon
HCC-2998 colon = system: HCC-2998 colon
KM12 colon = system: KM12 colon
MDA-MB-435 melanoma = system: MDA-MB-435 melanoma

Measured: growth

CC(C)C(=O)Nc1ccc(-c2nc(-c3cccc(O)c3)c(-c3ccnc(Br)c3)[nH]2)cc1
inactive: BT-549 breast 60.5% | SW-620 colon 43.2% | MCF7 breast 11.7% | HCT-116 colon 53.4% | HCC-2998 colon 67.9% | KM12 colon 43.3%
active: T-47D breast 7.84%

O=C(NNc1nc2cc(F)c(F)cc2n2cccc12)c1cccnn1
inactive: T-47D breast 13.7% | MDA-MB-435 melanoma 27.8% | SW-620 colon 22% | HCC-2998 colon 49.2% | KM12 colon 24.3%
active: MCF7 breast 7.41% | HCT-116 colon 8.91%

O=C(C[n+]1ccnc2ccccc21)c1ccc(O)c(O)c1
active: HCT-116 colon 7.08%
inactive: T-47D breast 45% | BT-549 breast 51.7% | SW-620 colon 24% | MCF7 breast 12.5% | HCC-2998 colon 81.2% | KM12 colon 82.3%

COC(=O)Nc1ccc(-c2nc(-c3cccc(O)c3)c(-c3ccnc(Br)c3)[nH]2)cc1
inactive: T-47D breast 34.7% | BT-549 breast 66.1% | SW-620 colon 70.3% | MCF7 breast 14.6% | HCT-116 colon 49.7% | HCC-2998 colon 84.7% | KM12 colon 50.7%

C#C[C@]1(O)CC[C@H]2[C@@H]3CC=C4c5sc(C6CC6)nc5CC[C@]4(C)[C@H]3CC[C@@]21C
inactive: T-47D breast 73.8% | BT-549 breast 90.5% | SW-620 colon 91.2% | MCF7 breast 64.7% | HCT-116 colon 71.4% | HCC-2998 colon 83.6% | KM12 colon 57.4%

C#C[C@]1(O)CC[C@H]2[C@@H]3CC=C4c5sc(-c6ccc(OC)cc6)nc5CC[C@]4(C)[C@H]3CC[C@@]21C
inactive: T-47D breast 73.6% | BT-549 breast 47% | SW-620 colon 51.3% | MCF7 breast 27.6% | HCT-116 colon 59.9% | HCC-2998 colon 90.1% | KM12 colon 60%

CN(c1ccc(Cl)cc1)S(=O)(=O)c1ccc(-c2cnc(C3CC3)o2)cc1
inactive: T-47D breast 58.9% | BT-549 breast 35.1% | SW-620 colon 25.8% | MCF7 breast 15% | HCT-116 colon 10.6% | HCC-2998 colon 22.7%
active: KM12 colon 8.94%

O=S(=O)(Nc1ccc(-c2nc(-c3cccc(O)c3)c(-c3ccnc(Br)c3)[nH]2)cc1)c1ccccc1
inactive: BT-549 breast 51.9% | SW-620 colon 49.8% | HCT-116 colon 27% | HCC-2998 colon 32.4% | KM12 colon 21.5%
active: T-47D breast 1.01% | MCF7 breast 7.26%

CCC(=O)Nc1ccc(-c2nc(-c3cccc(O)c3)c(-c3ccnc(Br)c3)[nH]2)cc1
inactive: T-47D breast 26.4% | BT-549 breast 74.1% | SW-620 colon 84.7% | MCF7 breast 13.3% | HCT-116 colon 55.9% | HCC-2998 colon 95.8% | KM12 colon 58.9%

CC(=O)Nc1nc2c(s1)C1=CC[C@H]3[C@@H]4CC[C@H](C(C)=O)[C@@]4(C)CC[C@@H]3[C@@]1(C)CC2
inactive: T-47D breast 68% | BT-549 breast 62.3% | SW-620 colon 82.3% | MCF7 breast 20.6% | HCT-116 colon 60.4% | KM12 colon 47.7%

O=S(=O)(Nc1cc(Cl)cc(Cl)c1)c1ccc(-c2cnc(C3CC3)o2)cc1
inactive: T-47D breast 41.7% | BT-549 breast 58.4% | SW-620 colon 26.1% | MCF7 breast 20.9% | HCT-116 colon 31.3% | HCC-2998 colon 56.7% | KM12 colon 24.2%

Cc1ccc(/C=C/CC(=O)Nc2ccc(C(=O)Nc3ccc(F)cc3N)nc2)cn1
inactive: T-47D breast 10.8% | MDA-MB-435 melanoma 18.6% | SW-620 colon 26.8% | MCF7 breast 18.4% | HCT-116 colon 17.7% | HCC-2998 colon 31.4% | KM12 colon 49.5%

O=C1NC(=O)/C(=C/c2ccc(OCc3cc4ccccc4nc3Cl)cc2)S1
inactive: T-47D breast 87.8% | MDA-MB-435 melanoma 98.3% | SW-620 colon 104% | MCF7 breast 91.6% | HCT-116 colon 98.1% | KM12 colon 100%

Cc1cnc2nc(NN)[nH]n12
inactive: T-47D breast 98.4% | MDA-MB-435 melanoma 99.7% | SW-620 colon 103% | MCF7 breast 92.6% | HCT-116 colon 98.9% | HCC-2998 colon 108% | KM12 colon 100%

O=C1Nc2ccc(Br)cc2/C1=N\c1nnc(-c2ccc(Cl)cc2)o1
inactive: T-47D breast 76.7% | SW-620 colon 16.5% | MCF7 breast 34.9% | HCT-116 colon 49.2% | HCC-2998 colon 96.2% | KM12 colon 70%
active: MDA-MB-435 melanoma -20.7%

CC1(C)CC[C@]2(C(=O)O)CC[C@]3(C)C(=CCC4[C@@]5(C)C[C@@H](O)[C@@H]6OC(c7ccccc7O)OC[C@@]6(C)C5CC[C@]43C)C2C1 (some centres undefined)
active: HCT-116 colon 4.38%
inactive: T-47D breast 57.7% | MDA-MB-435 melanoma 77.5% | SW-620 colon 37.8% | MCF7 breast 62.8% | HCC-2998 colon 34.9% | KM12 colon 24.5%

C=C(C)[C@@H]1CC[C@]2(COS(C)(=O)=O)CC[C@]3(C)[C@H](CC[C@@H]4[C@@]5(C)CCCNC(C)(C)[C@@H]5CC[C@]43C)[C@@H]12
active: SW-620 colon 4.87% | MCF7 breast 3.49%
inactive: T-47D breast 77.5% | MDA-MB-435 melanoma 44.9% | HCT-116 colon 15.6% | HCC-2998 colon 16.4% | KM12 colon 26.2%

CC1(C)CC[C@]2(C(=O)N3CCCN(CC#N)CC3)CC[C@]3(C)C(=CC[C@@H]4[C@@]5(C)CC[C@H](O)C(C)(C)[C@@H]5CC[C@]43C)[C@H]2C1
inactive: T-47D breast 52.1% | MDA-MB-435 melanoma 59.8% | SW-620 colon 27.8% | HCC-2998 colon 71.2% | KM12 colon 54.1%
active: MCF7 breast 5.68% | HCT-116 colon -47.6%

C(=C(\C1=NCCN1)n1cnc2ccccc21)/c1ccc2ccccc2c1
inactive: T-47D breast 57.1% | MDA-MB-435 melanoma 25.7% | SW-620 colon 67.9% | MCF7 breast 30.4% | HCT-116 colon 67.1% | HCC-2998 colon 71.5% | KM12 colon 69.2%

Cc1cc(NS(=O)(=O)c2ccc(-c3cnc(C4CC4)o3)cc2)ccc1I
inactive: T-47D breast 32.5% | SW-620 colon 25.5% | MCF7 breast 25.4% | HCT-116 colon 28.3% | HCC-2998 colon 63.8% | KM12 colon 27.4%
active: MDA-MB-435 melanoma 3.85%

CC(C)N=C(N/C(N)=N/c1nc2ccccc2s1)NC(C)C
inactive: T-47D breast 58.4% | MDA-MB-435 melanoma 35.9% | SW-620 colon 33.3% | MCF7 breast 43.2% | HCT-116 colon 17.7% | HCC-2998 colon 76.9% | KM12 colon 65.9%

O=C(NCCCCCCNC(=O)c1c2c(nc3ccccc13)-c1cccnc1SC2)c1c2c(nc3ccccc13)-c1cccnc1SC2
inactive: T-47D breast 79.7% | MDA-MB-435 melanoma 56.8% | SW-620 colon 39.2% | MCF7 breast 76.1% | HCT-116 colon 66.3% | HCC-2998 colon 44.6% | KM12 colon 74.7%

Cc1cc(C(=O)Nc2ccc(SC#N)cc2)c(C)o1
inactive: T-47D breast 84.1% | MDA-MB-435 melanoma 103% | SW-620 colon 104% | MCF7 breast 88.1% | HCT-116 colon 96.1% | HCC-2998 colon 107% | KM12 colon 89%

CCOC(=O)c1c(NC(=O)c2ccc(C(C)(C)C)cc2)sc2cc(OCCN3CCCCC3)ccc12
inactive: T-47D breast 96.9% | MDA-MB-435 melanoma 91.8% | SW-620 colon 22.2% | MCF7 breast 34.8% | HCT-116 colon 21.7% | HCC-2998 colon 87% | KM12 colon 51.1%

CCOC(=O)c1c(Nc2ccccc2)nn2c(-c3ccc(Br)cc3)ccnc12
inactive: T-47D breast 41.3% | MDA-MB-435 melanoma 80.3% | SW-620 colon 78.4% | MCF7 breast 80.9% | HCT-116 colon 42.5% | HCC-2998 colon 87.1% | KM12 colon 78.3%

O=C(/C=C/c1cccc(O)c1)c1ccc(O)cc1
inactive: T-47D breast 62.6% | MDA-MB-435 melanoma 65.5% | SW-620 colon 49.2% | MCF7 breast 37.3% | HCT-116 colon 33.8% | HCC-2998 colon 110% | KM12 colon 33.4%

O=C(Nc1cc(F)cc2cccnc12)c1cnc(N2CCOCC2)cn1
inactive: T-47D breast 23.9% | MDA-MB-435 melanoma 90.9% | SW-620 colon 51.3% | HCC-2998 colon 107% | KM12 colon 99.1%
active: MCF7 breast 2.58% | HCT-116 colon 9.63%

C#CCOc1ccc(/C=N/Nc2nc(-c3cc4cc(Br)cc(Br)c4oc3=O)cs2)cc1
inactive: T-47D breast 88.6% | MDA-MB-435 melanoma 91.8% | SW-620 colon 104% | MCF7 breast 65.9% | HCT-116 colon 91.8% | HCC-2998 colon 108% | KM12 colon 88%

C#C[C@]1(O)CC[C@H]2[C@@H]3CC=C4c5sc(-c6cccc(F)c6)nc5CC[C@]4(C)[C@H]3CC[C@@]21C
inactive: T-47D breast 65.4% | SW-620 colon 89.7% | MCF7 breast 66.7% | HCT-116 colon 80.6% | HCC-2998 colon 85.2% | KM12 colon 75.6%

CCOC(=O)c1c(NCC(=O)Nc2cccc([N+](=O)[O-])c2)sc2c1CCCC2
active: T-47D breast -28.2% | MDA-MB-435 melanoma -91.5% | SW-620 colon -2.82% | MCF7 breast -12.8% | HCT-116 colon -21% | HCC-2998 colon -76.5% | KM12 colon -20.4%

COc1ccc(C2C(C#N)=C(N)Oc3c2sc2ccc(C)cc32)cc1 (centres undefined)
active: MDA-MB-435 melanoma -26.4%
inactive: T-47D breast 32.7% | SW-620 colon 13.9% | MCF7 breast 19.2% | HCT-116 colon 22.1% | HCC-2998 colon 53.2% | KM12 colon 24.2%
